Experimental findings from PubChem BioAssay (NCATS) are described below.

Activity calls are given as the source filed them. Calls follow the shape of the full dose curve.

The first test is described as follows: qHTS drug screen for cell cycle checkpoint inhibitors in PARPi-resistant BRCA-mutant ovarian cancer cell lines. (AID 1963452). The settings on record: PEO1/OlaR viability, CellTiter-Glo luminescence, 96 h; stronger effect = lower value. The essentials: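 PEO1, PEO4 and PEO1/OlaR ovarian cancer cells, 600 per well, exposed 96 h at 37C to a dilution series. Viability read by CellTiter-Glo luminescence, normalized to DMSO and empty wells; activity summarized as Z-AUC.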
(Quantitative high-throughput screening tests each substance at several concentrations.)
As to `CC(=O)O[C@]1(C(C)=O)CC[C@H]2[C@@H]3C[C@H](C)C4=CC(=O)CC[C@]4(C)[C@H]3CC[C@@]21C`, the Z-AUC is -1.26 (inactive).

As to `CC(=O)N(O)CCCCCNC(=O)CCC(=O)N(O)CCCCCNC(=O)CCC(=O)N(O)CCCCCN`, the Z-AUC is -0.069 (inactive).

Regarding `Cc1cc2c(cc1CC(=O)c1sccc1S(=O)(=O)Nc1onc(C)c1Cl)OCO2`, the Z-AUC is 0.64 (inactive).

Take `COc1cc(NS(C)(=O)=O)ccc1Nc1c2ccccc2nc2ccccc12`: the Z-AUC is -0.779 (inactive).

Regarding `C[C@]12CCC(=O)C=C1[C@@H]1C[C@@H]1[C@H]1[C@@H]3[C@@H]4C[C@@H]4[C@@]4(CCC(=O)O4)[C@@]3(C)CC[C@@H]12`, the Z-AUC is 1.29 (inactive).

In the case of `COC(=O)[C@@H]1CC2=CC(=O)CC[C@]2(C)[C@@]23O[C@@H]2C[C@@]2(C)[C@@H](CC[C@@]24CCC(=O)O4)[C@H]13`, the Z-AUC is -0.162 (inactive).

Regarding `CC(C)n1nc(-c2cc3cc(O)ccc3[nH]2)c2c(N)ncnc21`, the Z-AUC was -1.59 (inactive).

Consider `COc1c(C)c2c(c(O)c1C/C=C(\C)CCC(=O)O)C(=O)OC2`, for which the Z-AUC was -0.522 (inactive).

For `C[C@]12CC[C@@H]3c4ccc(O)cc4CC[C@H]3[C@@H]1C[C@@H](O)[C@@H]2O`, the Z-AUC is -0.032 (inactive).

`C[C@]12C=CC(=O)C=C1CC[C@@H]1[C@@H]2[C@@H](O)C[C@@]2(C)[C@H]1CC[C@]2(O)C(=O)CO`: the Z-AUC is -0.821 (inactive).

The test is the same for the next values; noted with them: PEO1/OlaR viability, CellTiter-Glo luminescence, 96 h; measured here: PEO1 parental Z-AUC; stronger effect = lower value.
With `CC(=O)O[C@]1(C(C)=O)CC[C@H]2[C@@H]3C[C@H](C)C4=CC(=O)CC[C@]4(C)[C@H]3CC[C@@]21C`, the Z-AUC was -0.257.

With `CC(=O)N(O)CCCCCNC(=O)CCC(=O)N(O)CCCCCNC(=O)CCC(=O)N(O)CCCCCN`, the Z-AUC is -0.402.

Take `Cc1cc2c(cc1CC(=O)c1sccc1S(=O)(=O)Nc1onc(C)c1Cl)OCO2`: the Z-AUC turned out to be 0.98.

`COc1cc(NS(C)(=O)=O)ccc1Nc1c2ccccc2nc2ccccc12`: the Z-AUC was -1.77.

For `C[C@]12CCC(=O)C=C1[C@@H]1C[C@@H]1[C@H]1[C@@H]3[C@@H]4C[C@@H]4[C@@]4(CCC(=O)O4)[C@@]3(C)CC[C@@H]12`, the Z-AUC was found to be 0.636.

As for `COC(=O)[C@@H]1CC2=CC(=O)CC[C@]2(C)[C@@]23O[C@@H]2C[C@@]2(C)[C@@H](CC[C@@]24CCC(=O)O4)[C@H]13`, the Z-AUC is -0.149.

With `COc1cccc2c1C(=O)c1c(O)c3c(c(O)c1C2=O)C[C@@](O)(C(C)=O)C[C@@H]3O[C@H]1C[C@H](N)[C@H](O)[C@H](C)O1`, the Z-AUC was -2.1.

For `CC(C)n1nc(-c2cc3cc(O)ccc3[nH]2)c2c(N)ncnc21`, the Z-AUC was -1.29.

On to `COc1c(C)c2c(c(O)c1C/C=C(\C)CCC(=O)O)C(=O)OC2`, for which the Z-AUC is -0.0213.

Regarding `C[C@]12CC[C@@H]3c4ccc(O)cc4CC[C@H]3[C@@H]1C[C@@H](O)[C@@H]2O`, the Z-AUC amounted to 0.00281.

Turning to `C[C@]12C=CC(=O)C=C1CC[C@@H]1[C@@H]2[C@@H](O)C[C@@]2(C)[C@H]1CC[C@]2(O)C(=O)CO`, the Z-AUC came out at 0.0884.

The test is the same for the next values; noted with them: PEO1/OlaR viability, CellTiter-Glo luminescence, 96 h; measured here: PEO4 Z-AUC; stronger effect = lower value.
For `CC(=O)O[C@]1(C(C)=O)CC[C@H]2[C@@H]3C[C@H](C)C4=CC(=O)CC[C@]4(C)[C@H]3CC[C@@]21C`, the Z-AUC is 0.0735.

On to `CC(=O)N(O)CCCCCNC(=O)CCC(=O)N(O)CCCCCNC(=O)CCC(=O)N(O)CCCCCN`, for which the Z-AUC is -0.683.

Consider `Cc1cc2c(cc1CC(=O)c1sccc1S(=O)(=O)Nc1onc(C)c1Cl)OCO2`, for which the Z-AUC was 0.661.

On to `COc1cc(NS(C)(=O)=O)ccc1Nc1c2ccccc2nc2ccccc12`, for which the Z-AUC was -0.818.

Regarding `C[C@]12CCC(=O)C=C1[C@@H]1C[C@@H]1[C@H]1[C@@H]3[C@@H]4C[C@@H]4[C@@]4(CCC(=O)O4)[C@@]3(C)CC[C@@H]12`, the Z-AUC turned out to be 1.11.

For `COC(=O)[C@@H]1CC2=CC(=O)CC[C@]2(C)[C@@]23O[C@@H]2C[C@@]2(C)[C@@H](CC[C@@]24CCC(=O)O4)[C@H]13`, the Z-AUC stood at 0.317.

Turning to `COc1cccc2c1C(=O)c1c(O)c3c(c(O)c1C2=O)C[C@@](O)(C(C)=O)C[C@@H]3O[C@H]1C[C@H](N)[C@H](O)[C@H](C)O1`, the Z-AUC is -2.06.

For `CC(C)n1nc(-c2cc3cc(O)ccc3[nH]2)c2c(N)ncnc21`, the Z-AUC is -1.52.

As to `COc1c(C)c2c(c(O)c1C/C=C(\C)CCC(=O)O)C(=O)OC2`, the Z-AUC was -0.309.

With `C[C@]12CC[C@@H]3c4ccc(O)cc4CC[C@H]3[C@@H]1C[C@@H](O)[C@@H]2O`, the Z-AUC was 0.225.

`C[C@]12C=CC(=O)C=C1CC[C@@H]1[C@@H]2[C@@H](O)C[C@@]2(C)[C@H]1CC[C@]2(O)C(=O)CO`: the Z-AUC was -0.444.
